Among the test systems are NCI-H23 lung; NCI-H226 lung; NCI-H322M lung; NCI-H460 lung; HOP-92 NSCLC; NCI-H522 lung; A549/ATCC NSCLC; 786-0 renal; COLO 205 colon; HOP-62 NSCLC.
Common to all, as to test: NCI-60 one-dose screen, 48 h (100 = growth as untreated, 0 = no growth, -100 = all killed)
What all share (details): 10 µM unless noted

About 83,000 compounds went through this panel and 20% of them were active in at least one assay; those are over-represented in the sample as a whole.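 The endpoint reported here, percent growth, reads 100 for growth as untreated, 0 for no net growth and -100 for all cells dead.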 Values without a mark were called inactive. Activity calls are given as the source filed them. The calls were made as follows: active = growth percent below 10; inactive = the rest.

As to `CSc1nc2ncc([N+](=O)[O-])c(=O)n2[nH]1`, the growth with NCI-H23 lung was 104%; in the test with NCI-H226 lung it was 97%; with NCI-H322M lung, 110%; in the test with NCI-H460 lung, 103%; with HOP-92 NSCLC, 52.4%; with NCI-H522 lung, 93.8%. The growth in the test on A549/ATCC NSCLC was 101%; in the test on 786-0 renal, 108%; with COLO 205 colon, 119%.
For `CNC(=O)c1[nH]cc(-c2ccc(OC)cc2)c1-c1cc(OC)c2c(c1OC)OCO2`, the growth with NCI-H23 lung is 97.6%; in the test with NCI-H226 lung it was 97.8%; in the test with NCI-H322M lung it was 96.2%; in the test on NCI-H460 lung, 105%; in the test on HOP-92 NSCLC, 89.6%; in the test on NCI-H522 lung it was 101%. The growth with A549/ATCC NSCLC is 99.1%; in the test on 786-0 renal, 96.7%; in the test on COLO 205 colon, 118%.
Take `O=C(Nc1ccccc1O)c1ccc(CNC(=O)c2sccc2Nc2ccnc(C(F)(F)F)c2)cc1`: the growth was 51.7% in the test with NCI-H23 lung; 54.8% in the test on NCI-H226 lung; 51% in the test on NCI-H322M lung; 42% in the test on NCI-H460 lung; 20.9% in the test on HOP-92 NSCLC; 7.48% (active) with NCI-H522 lung. In addition, the growth is 66.5% in the test with A549/ATCC NSCLC, 60.4% in the test with 786-0 renal and 73.3% in the test with COLO 205 colon.
Take `COc1ccc(/C=C/C(=O)c2cccc(OCCCCOc3cccc(C(=O)/C=C/c4ccc(OC)c(OC)c4)c3)c2)cc1OC`: the growth was 54.5% with NCI-H23 lung; 57.5% in the test with NCI-H226 lung; 87.3% in the test with NCI-H322M lung; 80.5% in the test on NCI-H460 lung; 55.3% in the test with HOP-92 NSCLC; 64.4% in the test with NCI-H522 lung. Moreover, the growth in the test on A549/ATCC NSCLC is 78%; with 786-0 renal it was 89.8%; in the test on COLO 205 colon, 112%.
As for `COc1ccc(-c2ccc(-c3ccc(C(=N)N)cc3)s2)cc1Cl`, the growth in the test with NCI-H23 lung is 61.4%; in the test with NCI-H226 lung it was 92.8%; in the test with NCI-H322M lung, -35.5% (active); with NCI-H460 lung, -66.4% (active); in the test with HOP-92 NSCLC, 75.8%; in the test on NCI-H522 lung, -36.1% (active). The growth is -48.2% (active) in the test with A549/ATCC NSCLC, -83.1% (active) in the test on 786-0 renal and -36.1% (active) in the test on COLO 205 colon.
Consider `CC(C)=CC(=O)OCC(=O)O[C@@H]1C[C@]2(C(C)C)O[C@@]1(C)[C@@H]1CC[C@@H](C)[C@H]1[C@@H]2OC(=O)/C=C/c1ccccc1`, for which the growth in the test on NCI-H23 lung was 76%; in the test on NCI-H226 lung, 55.5%; with NCI-H322M lung it was 90.7%; in the test with NCI-H460 lung, 93.5%; in the test on HOP-92 NSCLC it was 61%; in the test on NCI-H522 lung, 70.4%. Besides, the results for the growth with A549/ATCC NSCLC, in the test with 786-0 renal and with COLO 205 colon were 83.4%, 66% and 106%, respectively.
For the compound `c1ccc2cc(C[n+]3ccn(CCCCCCCCCCn4cc[n+](Cc5ccc6ccccc6c5)c4)c3)ccc2c1`, the growth in the test with NCI-H23 lung was 5.67% (active); in the test with NCI-H226 lung, 39.5%; in the test on NCI-H322M lung it was 34.5%; with NCI-H460 lung it was 11%; in the test on HOP-92 NSCLC, -23.6% (active); with NCI-H522 lung, -72.3% (active). For the same compound, the figures for the growth with A549/ATCC NSCLC, in the test with 786-0 renal and with COLO 205 colon were 18.5%, 35.6% and -81.1% (active), respectively.
As for `Cc1ccc(C[P+](c2ccccc2)(c2ccccc2)c2ccccc2)cc1`, the growth with NCI-H23 lung was -9.16% (active); in the test on NCI-H226 lung, 16.1%; in the test with NCI-H322M lung it was 38.8%; in the test on NCI-H460 lung, 3.04% (active); in the test on HOP-92 NSCLC it was -0.267% (active); in the test on NCI-H522 lung, 10.3%. For the same compound, the growth is 26.9% with A549/ATCC NSCLC, 25.6% in the test with 786-0 renal and -15.5% (active) in the test on COLO 205 colon.
Consider `O=C(CN1C(=O)S/C(=C\C(Cl)=C\c2ccccc2)C1=O)NCCc1ccc(O)cc1`, for which the growth in the test on NCI-H23 lung is 40.2%; in the test on NCI-H226 lung, 60.1%; in the test with HOP-62 NSCLC, 43%; with NCI-H460 lung, 45.7%; in the test on HOP-92 NSCLC it was 15.6%; in the test on NCI-H522 lung, -6.49% (active). For the same compound, the growth was 48.8% in the test on A549/ATCC NSCLC, -17.9% (active) in the test with 786-0 renal and 13.7% with COLO 205 colon.
Regarding `CCOC(=O)c1cc(C(=O)c2cc(OC)c(OC)c(OC)c2)n2ncccc12`, the growth in the test with NCI-H23 lung was 38%; in the test with NCI-H226 lung it was 29.6%; in the test with HOP-62 NSCLC, 32.2%; in the test with NCI-H460 lung it was 10.3%; in the test with HOP-92 NSCLC, 73.6%; in the test with NCI-H522 lung it was 34.8%. Further, the growth is 24.1% in the test with A549/ATCC NSCLC, 26.5% with 786-0 renal and -24.7% (active) in the test with COLO 205 colon.
With `Cn1cc(-c2csc(-c3c[nH]c4ccccc34)n2)c2cnccc21`, the growth in the test with NCI-H23 lung was 85.5%; in the test with NCI-H226 lung, 87.7%; in the test with HOP-62 NSCLC, 8.92% (active); with NCI-H460 lung, -17.7% (active); with HOP-92 NSCLC, 72.7%; with NCI-H522 lung it was -39.6% (active). Besides, the growth was 18% in the test on A549/ATCC NSCLC, -87% (active) with 786-0 renal and -37.3% (active) in the test on COLO 205 colon.
As to `CC1=C2[C@@H](CC1)[C@]1(C)O[C@@](C(C)C)(C[C@H]1OC(=O)[C@H](C)O)[C@H]2OC(=O)/C=C/c1ccccc1`, the growth with NCI-H23 lung was 90.7%; in the test with NCI-H226 lung, 84.2%; with HOP-62 NSCLC, 80.9%; in the test on NCI-H460 lung it was 88.9%; with HOP-92 NSCLC it was 55.9%; in the test with NCI-H522 lung, 74%. For the same compound, the results for the growth in the test with A549/ATCC NSCLC, in the test with 786-0 renal and in the test with COLO 205 colon were 66.9%, 66.5% and 98.8%, respectively.
Turning to `COc1cc2c(c(OC)c1OC)CCC(c1cccc(C(=O)Nc3cccc(Cl)c3)c1)O2` (stereo not given), the growth with NCI-H23 lung is 85.8%; in the test on NCI-H226 lung, 65.6%; with NCI-H460 lung, 85%; in the test with HOP-92 NSCLC, 8.45% (active); with NCI-H522 lung, 51.7%; with A549/ATCC NSCLC it was 61.6%. The growth in the test on 786-0 renal was 79.8%; in the test with COLO 205 colon, 76.7%.
Regarding `CNC(=O)c1ccccc1Oc1nc(Nc2cc(OC)c(OC)c(OC)c2)ncc1Br`, the growth in the test on NCI-H23 lung is 55.2%; in the test with NCI-H226 lung, 21.8%; in the test on HOP-62 NSCLC, 49.7%; in the test on NCI-H460 lung, 43.9%; with HOP-92 NSCLC, 60.6%; with NCI-H522 lung, 53.9%. Besides, the growth in the test with A549/ATCC NSCLC was 46.4%; with 786-0 renal it was 48.9%; in the test with COLO 205 colon, -12.6% (active).

The values above are taken from PubChem BioAssay (NCI).
